This passage reports outcome and AC50 results from PubChem BioAssay (EPA / NIEHS).

Read-out in assay [1]: Protein phosphatase 2A (PPP2R4), PTPA (gene 5524)
The assay can be described thus: LTEA_HepaRG_PPP2R4: Life Technologies and Expression Analysis (LTEA) Assay for Protein phosphatase 2A (PPP2R4) using HepaRG (AID 2283522). Conditions: mRNA level, 48 h; actives raise or lower the signal. Put shortly:
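Expression was quantified by Fluidigm qRT-PCR normalised to three housekeeping genes after 48 h treatment. Human HepaRG cells received an 8-point series from 100 µM downward by half-logs, in duplicate with 0.5% DMSO vehicle and 1 mM phenobarbital as induction control.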

Read-out in assay [2]: solute carrier (SLC22A1), SLC22A1 (gene 6580)
The assay can be described thus: LTEA_HepaRG_SLC22A1: Life Technologies and Expression Analysis (LTEA) Assay for solute carrier (SLC22A1) using HepaRG (AID 2283524).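 For AC50: differentiated human HepaRG liver cells in serum-free induction medium.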 The note with it: mRNA level, 48 h; actives raise or lower the signal. Put shortly:
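qRT-PCR readout (TaqMan, Fluidigm arrays) of SLC22A1 transcript, normalized to three housekeeping genes; bidirectional curve fit relative to 0.5% DMSO vehicle. Differentiated human HepaRG cells, 48 h chemical exposure, top concentration 100 uM, half-log steps, eight points.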

Read-out in assay [3]: Pyruvate Dehydrogenase Kinase 4 (PDK4), PDK4 (gene 5166)
As to the kind of experiment: LTEA_HepaRG_PDK4: Life Technologies and Expression Analysis (LTEA) Assay for Pyruvate Dehydrogenase Kinase 4 (PDK4) using HepaRG (AID 2283525). The note with it: mRNA level, 48 h; actives raise or lower the signal. In a few lines:
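HepaRG (human liver line), 48 h chemical exposure, 8-pt half-log CRC top 100 uM, 0.5% DMSO vehicle, duplicates. Readout: TaqMan qRT-PCR of PDK4 mRNA, housekeeping-normalized; gain/loss fit relative to DMSO baseline.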

Read-out in assay [4]: NAD(P)H dehydrogenase [quinone] 1 (NQO1), NQO1 (gene 1728)
As to the kind of experiment: LTEA_HepaRG_NQO1: Life Technologies and Expression Analysis (LTEA) Assay for NAD(P)H dehydrogenase [quinone] 1 (NQO1) using HepaRG (AID 2283526). The note with it: mRNA level, 48 h; actives raise or lower the signal. Put shortly:
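NQO1 transcript induction or loss measured by TaqMan qRT-PCR, referenced to three housekeeping genes and fitted bidirectionally against 0.5% DMSO. HepaRG cultures exposed 48 h, duplicate, eight-point half-log series, top 100 uM.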

Read-out in assay [5]: Nuclear factor erythroid 2-related factor 2 (Homo sapiens) (UniProt Q16236)
The assay can be described thus: LTEA_HepaRG_NFE2L2: Life Technologies and Expression Analysis (LTEA) Assay for Nuclear factor erythroid 2-related factor 2 (NFE2L2) Transcription Factor using HepaRG (AID 2283527).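 For outcome: TaqMan qRT-PCR transcript level normalised to ACTB GAPDH and POLR2A housekeeping genes.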 The note with it: mRNA level, 48 h; actives raise or lower the signal. Put shortly: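 HepaRG, 48 h dosing, 8-pt half-log series from 100 uM in 0.5% DMSO, duplicates. Read-out: NFE2L2 mRNA by qRT-PCR (ACTB/GAPDH/POLR2A normalization). Bidirectional curve fit vs DMSO baseline.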

Read-out in assay [6]: succinate dehydrogenase complex iron sulfur subunit B (SDHB), SDHB (gene 6390)
As to the kind of experiment: LTEA_HepaRG_SDHB: Life Technologies and Expression Analysis (LTEA) Assay for succinate dehydrogenase complex iron sulfur subunit B (SDHB) using HepaRG (AID 2283528). The note with it: mRNA level, 48 h; actives raise or lower the signal. In a few lines:
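HepaRG cells (~100,000/well, plated 48 h) exposed in duplicate for 48 h in serum-free induction medium to 8-point half-log series from 100 uM in 0.5% DMSO; mRNA by qRT-PCR normalised to ACTB, GAPDH, POLR2A; bidirectional fit versus DMSO.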

Read-out in assay [7]: Signal transducer and activator of transcription 3 (Homo sapiens) (UniProt P40763)
As to the kind of experiment: LTEA_HepaRG_STAT3: Life Technologies and Expression Analysis (LTEA) Assay for Signal transducer and activator of transcription (STAT3) using HepaRG (AID 2283529). The note with it: mRNA level, 48 h; actives raise or lower the signal. Put shortly: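 HepaRG, 48 h exposure, 8-pt half-log series (top 100 uM), 0.5% DMSO vehicle, duplicates. Readout: STAT3 transcript by Fluidigm qRT-PCR, housekeeping-normalized; bidirectional fit vs DMSO baseline.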

Read-out in assay [8]: solute carrier (SLCO1B1), SLCO1B1 (gene 10599)
The assay can be described thus: LTEA_HepaRG_SLCO1B1: Life Technologies and Expression Analysis (LTEA) Assay for solute carrier (SLCO1B1) using HepaRG (AID 2283530). The note with it: mRNA level, 48 h; actives raise or lower the signal. In a few lines: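 HepaRG, serum-free induction medium, 48 h dosing, 8-pt half-log from 100 uM, 0.5% DMSO vehicle, duplicates. Readout: SLCO1B1 mRNA, qRT-PCR, ACTB/GAPDH/POLR2A normalization; up or down fit vs DMSO.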

Read-out in assay [9]: sulfotransferase 2A1 (SULT2A1), SULT2A1 (gene 6822)
As to the kind of experiment: LTEA_HepaRG_SULT2A1: Life Technologies and Expression Analysis (LTEA) Assay for sulfotransferase 2A1 (SULT2A1) using HepaRG (AID 2283531). The note with it: mRNA level, 48 h; actives raise or lower the signal. In a few lines: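 Transcript levels of SULT2A1, quantified by qRT-PCR and normalized to three housekeeping genes, serve as the readout. Human HepaRG cultures receive test chemicals for 48 h at up to 100 uM in half-log steps, with 0.5% DMSO vehicle.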

Read-out in assay [10]: Transforming Growth Factor (TGFA), TGFA (gene 7039)
As to the kind of experiment: LTEA_HepaRG_TGFA: Life Technologies and Expression Analysis (LTEA) Assay for Transforming Growth Factor (TGFA) using HepaRG (AID 2283532). The note with it: mRNA level, 48 h; actives raise or lower the signal. Put shortly: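 qRT-PCR read-out of TGFA transcript, normalized to three housekeeping genes, fitted bidirectionally against 0.5% DMSO baseline. Human HepaRG cultures received chemicals for 48 h at eight half-log concentrations, top 100 uM.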

Read-out in assay [11]: Transforming Growth Factor (TGFB1), TGFB1 (gene 7040)
As to the kind of experiment: LTEA_HepaRG_TGFB1: Life Technologies and Expression Analysis (LTEA) Assay for Transforming Growth Factor (TGFB1) Transporter using HepaRG (AID 2283533). The note with it: mRNA level, 48 h; actives raise or lower the signal. Put shortly: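 HepaRG, 48 h post-plating, switched to serum-free induction medium; chemicals 100 uM top, half-log, 8 pts, 0.5% DMSO, dup; 48 h exposure; RNA → Fluidigm TaqMan qRT-PCR; norm ACTB/GAPDH/POLR2A; bidirectional fit vs DMSO.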

Read-out in the next assay: TIMP1, TIMP1 (gene 7076)
The assay can be described thus: LTEA_HepaRG_TIMP1: Life Technologies and Expression Analysis (LTEA) Assay for TIMP1 using HepaRG (AID 2283534). Conditions: mRNA level, 48 h; actives raise or lower the signal. In a few lines: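 Readout is TIMP1 mRNA level measured by qRT-PCR and normalized to three housekeeping genes. Human HepaRG cells were treated for 48 h in duplicate at eight concentrations up to 100 uM (0.5% DMSO); gain or loss fitted against DMSO.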

Read-out in assay [12]: Thyroid Hormone Responsive (THRSP), THRSP (gene 7069)
As to the kind of experiment: LTEA_HepaRG_THRSP: Life Technologies and Expression Analysis (LTEA) Assay for Thyroid Hormone Responsive (THRSP) using HepaRG (AID 2283536). Conditions: mRNA level, 48 h; actives raise or lower the signal. Put shortly:
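qRT-PCR read-out (Fluidigm TaqMan), housekeeping-normalized (ACTB/GAPDH/POLR2A). HepaRG, 48 h chemical exposure, 8-pt half-log series from 100 uM in 0.5% DMSO, duplicates. Bidirectional curve fit vs 0.5% DMSO baseline.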

Read-out in assay [13]: Cellular tumor antigen p53 (Homo sapiens) (UniProt P04637)
The assay can be described thus: LTEA_HepaRG_TP53: Life Technologies and Expression Analysis (LTEA) Assay for Tumor Protein P53 (TP53) using HepaRG (AID 2283537). Conditions: mRNA level, 48 h; actives raise or lower the signal. Put shortly:
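Differentiated HepaRG cells in serum-free induction medium exposed 48 h in duplicate to 8 half-log concentrations, top 100 uM, 0.5% DMSO. TP53 mRNA by TaqMan qRT-PCR (Fluidigm), normalized to ACTB, GAPDH, POLR2A; fitted bidirectionally versus DMSO.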

Read-out in assay [14]: UDP glucuronosyltransferase (UGT1A1), UGT1A1 (gene 54658)
As to the kind of experiment: LTEA_HepaRG_UGT1A1: Life Technologies and Expression Analysis (LTEA) Assay for UDP glucuronosyltransferase (UGT1A1) using HepaRG (AID 2283538). The note with it: mRNA level, 48 h; actives raise or lower the signal. Put shortly: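 UGT1A1 transcript level, measured by qRT-PCR with three housekeeping genes for normalization, after 48 h treatment of human HepaRG cells (0.5% DMSO, duplicates, up to 100 uM, half-log steps, 8 points). Curves fit both directions against DMSO baseline.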

Assay [15] in a line: LTEA_HepaRG_LDH_cytotoxicity: Cytotoxicity Assessment in the Life Technologies and Expression Analysis (LTEA) Assay (AID 2283563; active = hit-call score of the fitted dose curve at least 0.9, where 1 is the maximum;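 for AC50: LDH activity released into spent culture medium as a marker of cell death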). In a few lines: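 Cells were thawed and plated for 48 h. Medium was then replaced with serum-free induction medium. Chemicals (8 half-log points, maximum 100 uM, 0.5% DMSO) were added in duplicate for 48 h, after which spent medium was assayed for LDH.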

Read-out in assay [16]: Phosphatase and tensin (PTEN), PTEN (gene 5728)
The assay can be described thus: LTEA_HepaRG_PTEN: Life Technologies and Expression Analysis (LTEA) Assay for Phosphatase and tensin (PTEN) using HepaRG (AID 2283523). The note with it: mRNA level, 48 h; actives raise or lower the signal. In a few lines:
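HepaRG, 48 h exposure, 8-pt half-log series from 100 uM top, 0.5% DMSO vehicle, duplicates. Readout: Fluidigm qRT-PCR of PTEN transcript; housekeeping normalization (ACTB, GAPDH, POLR2A). Gain or loss fitted relative to DMSO baseline.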

Read-out in assay [17]: UDP glucuronosyltransferase (UGT1A6), UGT1A6 (gene 54578)
As to the kind of experiment: LTEA_HepaRG_UGT1A6: Life Technologies and Expression Analysis (LTEA) Assay for UDP glucuronosyltransferase (UGT1A6) using HepaRG (AID 2283539). The note with it: mRNA level, 48 h; actives raise or lower the signal. In a few lines:
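HepaRG, 48 h post-plating switch to serum-free induction medium; chemical 48 h, 100 uM top, half-log x8, duplicate, 0.5% DMSO. Phenobarbital 1mM induction control. UGT1A6 mRNA by TaqMan qRT-PCR; gain/loss fit vs DMSO.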

Read-out in assay [18]: X-box binding protein 1 (XBP1), XBP1 (gene 7494)
The assay can be described thus: LTEA_HepaRG_XBP1: Life Technologies and Expression Analysis (LTEA) Assay for X-box binding protein 1 (XBP1) using HepaRG (AID 2283540). The note with it: mRNA level, 48 h; actives raise or lower the signal. In a few lines:
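Transcript levels of XBP1, measured by qRT-PCR and normalised to three housekeeping genes, were fitted bidirectionally relative to 0.5% DMSO controls. Human HepaRG cells received eight-point half-log dilutions from 100 uM for 48 h.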

Active and inactive are the calls of the source. Rule for the calls, unless noted: active = hit-call score of the fitted dose curve at least 0.9, where 1 is the maximum; inactive = score below 0.9.

Signal transducer and activator of transcription 3 (Homo sapiens), sequence (P40763 whole entry, looked up): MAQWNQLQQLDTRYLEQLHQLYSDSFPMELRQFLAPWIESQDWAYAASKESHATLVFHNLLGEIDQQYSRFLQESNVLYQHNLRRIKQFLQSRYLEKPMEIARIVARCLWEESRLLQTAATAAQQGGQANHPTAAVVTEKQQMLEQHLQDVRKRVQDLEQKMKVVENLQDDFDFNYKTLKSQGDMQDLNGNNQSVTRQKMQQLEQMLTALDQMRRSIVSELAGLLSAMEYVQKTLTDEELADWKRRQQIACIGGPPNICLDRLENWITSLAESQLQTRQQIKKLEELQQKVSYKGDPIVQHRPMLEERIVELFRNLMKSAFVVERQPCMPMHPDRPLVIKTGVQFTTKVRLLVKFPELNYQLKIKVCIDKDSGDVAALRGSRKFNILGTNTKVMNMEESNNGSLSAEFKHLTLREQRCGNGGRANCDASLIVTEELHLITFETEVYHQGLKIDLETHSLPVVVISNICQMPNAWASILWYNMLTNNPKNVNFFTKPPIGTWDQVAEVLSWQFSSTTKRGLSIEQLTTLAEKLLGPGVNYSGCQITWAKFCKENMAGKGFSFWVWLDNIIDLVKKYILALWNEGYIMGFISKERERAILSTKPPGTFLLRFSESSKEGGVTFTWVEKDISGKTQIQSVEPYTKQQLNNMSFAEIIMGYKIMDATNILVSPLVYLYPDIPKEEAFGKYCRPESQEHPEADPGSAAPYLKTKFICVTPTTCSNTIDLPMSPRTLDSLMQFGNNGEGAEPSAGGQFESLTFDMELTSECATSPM
Nuclear factor erythroid 2-related factor 2 (Homo sapiens), sequence (Q16236 whole entry, looked up): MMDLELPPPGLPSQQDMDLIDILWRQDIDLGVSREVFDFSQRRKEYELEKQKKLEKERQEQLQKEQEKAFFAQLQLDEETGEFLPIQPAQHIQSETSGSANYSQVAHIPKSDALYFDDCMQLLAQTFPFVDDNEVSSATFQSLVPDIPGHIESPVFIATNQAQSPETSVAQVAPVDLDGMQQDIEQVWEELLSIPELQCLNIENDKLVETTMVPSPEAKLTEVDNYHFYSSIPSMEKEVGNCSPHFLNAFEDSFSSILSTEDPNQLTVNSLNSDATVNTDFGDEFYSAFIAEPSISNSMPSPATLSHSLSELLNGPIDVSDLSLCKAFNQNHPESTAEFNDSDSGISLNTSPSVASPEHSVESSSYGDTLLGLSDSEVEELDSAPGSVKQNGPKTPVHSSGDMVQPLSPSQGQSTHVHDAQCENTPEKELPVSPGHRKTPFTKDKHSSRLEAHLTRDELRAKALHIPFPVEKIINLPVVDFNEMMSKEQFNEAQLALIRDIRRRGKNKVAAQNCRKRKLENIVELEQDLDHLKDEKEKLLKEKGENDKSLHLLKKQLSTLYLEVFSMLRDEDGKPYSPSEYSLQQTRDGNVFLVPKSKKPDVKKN
Cellular tumor antigen p53 (Homo sapiens), sequence (P04637 whole entry, looked up): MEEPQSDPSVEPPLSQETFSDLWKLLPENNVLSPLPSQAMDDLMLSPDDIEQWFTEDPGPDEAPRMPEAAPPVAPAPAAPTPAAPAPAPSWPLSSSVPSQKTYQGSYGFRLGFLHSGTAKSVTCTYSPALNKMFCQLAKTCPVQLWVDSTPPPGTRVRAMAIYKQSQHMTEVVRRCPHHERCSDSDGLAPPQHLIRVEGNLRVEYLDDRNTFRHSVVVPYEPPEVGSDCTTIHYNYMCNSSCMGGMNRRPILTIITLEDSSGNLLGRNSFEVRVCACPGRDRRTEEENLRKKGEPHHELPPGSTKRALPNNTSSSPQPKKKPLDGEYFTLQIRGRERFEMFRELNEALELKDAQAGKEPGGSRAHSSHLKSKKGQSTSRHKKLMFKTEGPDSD

As a reminder, the AC50 is the concentration at which the activity in the assay is half-maximal. For the molecule `CCCN(CCOc1c(Cl)cc(Cl)cc1Cl)C(=O)n1ccnc1`, the outcome in assay [1] is “inactive”; in assay [4], “inactive”; in assay [7], “inactive”; with TIMP1, TIMP1 (gene 7076), “inactive”. The AC50 was 29.5 µM (active) in assay [2]; 30.8 µM (active) in assay [3]; 29.9 µM (active) in assay [5]; 12.1 µM (active) in [6]; 64.2 µM (active) in [8]; 34.9 µM (active) in [9]. Further, the half-maximal activity concentration (AC50) in assay [10] was 50 µM (active); in assay [11] it was 27.6 µM (active); in assay [12], 3.79 µM (active); in assay [13], 17.6 µM (active); in assay [14], 73.7 µM (active); in assay [15], 36 µM (active).
On to `CCC(C)(C)C(=O)OC1=C(c2ccc(Cl)cc2Cl)C(=O)OC12CCCCC2`, for which the outcome in assay [1], in assay [16], in assay [2], in assay [3], in assay [4] and in [5] was inactive. Moreover, the outcome in assay [6] is “inactive”; in [7], “inactive”; in assay [8] it was “inactive”; in assay [10], “inactive”; in [11] it was “inactive”; with TIMP1, TIMP1 (gene 7076), “inactive”. In addition, the result in [12], in assay [13], in assay [14], in assay [17] and in assay [15] was inactive.
Turning to `CC1(C)C(C=C(Cl)Cl)C1C(=O)OC(C#N)c1ccc(F)c(Oc2ccccc2)c1` (stereo not given), the molecule was called inactive in assay [1], in assay [2], in assay [4], in assay [6], in assay [7] and in assay [8]. For the same molecule, the outcome in assay [10] is “inactive”; in assay [11] it was “inactive”; in the assay with TIMP1, TIMP1 (gene 7076), “inactive”; in assay [12], “inactive”; in [13], “inactive”; in assay [18] it was “inactive”. Moreover, the molecule was classed as inactive in assay [15]. Also, the half-maximal activity concentration (AC50) in [3] is 50 µM (active); in assay [5], 50 µM (active); in assay [9], 50 µM (active); in [14] it was 10.2 µM (active).
